Measured values: the supplement of paper PMC7801607

Key:
CHO = assay: % viability of CHO cells (MTT); higher = less toxic; settings: 48 h
How it was run: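 Percent viability of CHO cells, relative to untreated cells, was read colorimetrically by tetrazolium (MTT) assay. Cells were seeded at 10^6 cells/well and treated for 48 h with compound at 2 or 20 µM in fresh medium.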

HepG2-A16-CD81 = assay: % inhibition of HepG2 viability (CellTiter-Glo); higher = more toxic; settings: 5 µM
[1] = test system: Plasmodium falciparum NF54 stage IV/V gametocytes; assay: % inhibition of gametocyte viability (PrestoBlue); higher = more inhibition; settings: 48 h
How it was run: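 Stage IV/V NF54 gametocytes were exposed to compound at 1 or 5 µM for 48 h at 37 °C under stationary, hypoxic conditions, then read by PrestoBlue fluorescence at 612 nm. The percent inhibition of gametocyte viability was normalised to vehicle and kill controls from one run.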

[2] = test system: Plasmodium falciparum NF54 asexual blood stage; assay: % inhibition of asexual blood stage proliferation (pLDH); higher = more inhibition; settings: 72 h
How it was run: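 Ring-stage cultures of Plasmodium falciparum NF54 at 1% haematocrit and 2% parasitaemia were treated with compound at 2 or 20 µM in 96-well plates and kept for 72 h at 37 °C under 4% CO2, 3% O2 and 93% N2. Parasite survival was measured by the parasite lactate dehydrogenase assay, read colorimetrically at 620 nm. Percent inhibition of asexual proliferation was calculated relative to control wells, and the screen was carried out on two separate occasions.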

[3] = test system: Plasmodium falciparum NF54 stage IV/V gametocytes; assay: % inhibition of gametocyte viability (ATP bioluminescence); higher = more inhibition; settings: 24 h
How it was run: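 Stage IV/V NF54 gametocytes were enriched on density gradients and seeded at 30,000 per well in 96-well plates with compound at 1 or 5 µM. Plates were incubated for 24 h at 37 °C. ATP was measured with the Promega BacTiter Glo bioluminescence system. Percent inhibition of gametocyte viability was normalised to DMSO and kill controls from a single run.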

[4] = test system: Plasmodium falciparum NF54 stage IV/V gametocytes; assay: % inhibition of gametocyte viability (luciferase reporter); higher = more inhibition; settings: 48 h
How it was run: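 Percent inhibition was normalised to controls from a single run. Stage IV/V gametocytes of the NF54-Pfs16-GFP-Luc line, at 2% gametocytaemia and 2% haematocrit, were exposed to compound at 1 or 5 µM for 48 h at 37 °C under stationary, hypoxic conditions. Luminescence was then read from 30 µL lysate mixed with 30 µL Promega luciferin substrate on a GloMax-Multi+ reader with 10 s integration.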

[5] = test system: Plasmodium berghei ANKA liver stage in HepG2-A16-CD81; assay: % inhibition of liver stage parasite viability (luciferase); higher = more inhibition; settings: 5 µM; 48 h
Method: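 Single-concentration screen of the MMV Pandemic Response Box. P. falciparum NF54 asexual blood stages: pLDH assay, 72 h at 37 °C, 2 and 20 µM, n=2. Stage IV/V gametocytes (NF54): luciferase reporter (NF54-Pfs16-GFP-Luc, 48 h), ATP bioluminescence (24 h) and PrestoBlue (48 h) at 1 and 5 µM, n=1. P. berghei liver stage (luciferase in HepG2-A16-CD81, 48 h post infection) at 5 µM, n=4. All normalised to DMSO and kill controls as % inhibition.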
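For % inhibition of HepG2 viability (CellTiter-Glo) in this document: HepG2-A16-CD81 hepatoma cells plated as in the liver-stage assay but without sporozoites, with DMSO wells as negative and 25 µM puromycin as positive control.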

Row | SMILES | % viability of CHO cells (CHO; 2 µM) [%] | % viability of CHO cells (CHO; 20 µM) [%] | % inhibition of HepG2 viability (HepG2-A16-CD81) [%] | % inhibition of gametocyte viability ([1]; 1 µM) [%] | % inhibition of gametocyte viability ([1]; 5 µM) [%] | % inhibition of asexual blood stage proliferation ([2]; 2 µM) [%] | % inhibition of asexual blood stage proliferation ([2]; 20 µM) [%] | % inhibition of gametocyte viability ([3]; 1 µM) [%] | % inhibition of gametocyte viability ([3]; 5 µM) [%] | % inhibition of gametocyte viability ([4]; 1 µM) [%] | % inhibition of gametocyte viability ([4]; 5 µM) [%] | % inhibition of liver stage parasite viability [5] [%]
1 | Oc1ccc(NCc2ccccc2OCc2ccccc2)cc1 | 97.9 | 103 | -1.04 | < 0 | < 0 | 18.6 | 95 | < 0 | < 0 | < 0 | < 0 | 25.2
2 | O=C(c1cc(O)nc2ccccc12)N1CCN(c2ccccc2)CC1 | 95.9 | 52.7 | -2.09 | < 0 | < 0 | 24.8 | 48.3 | 4.72 | 10.4 | < 0 | < 0 | 34.2
3 | C=C[C@]1(C)C[C@@H](OC(=O)CS[C@@H]2C[C@H]3CC[C@@H](C2)N3C)[C@]2(C)[C@H](C)CC[C@]3(CCC(=O)[C@H]32)[C@@H](C)[C@@H]1O | 77.8 | 48.9 | 7.56 | < 0 | 2.51 | 68.8 | 104 | 1.57 | 7.83 | < 0 | < 0 | 53
4 | C[C@H]1[C@@H](c2cccc(C(F)(F)F)c2)OC(=O)N1C(=O)NCc1cncc2ccccc12 | 93.8 | 118 | 12.1 | < 0 | 27.7 | -2.37 | 30.8 | < 0 | < 0 | < 0 | < 0 | 63.9
5 | Cc1c(OCC(F)(F)F)ccnc1CS(=O)c1nc2ccccc2[nH]1 (stereo unspecified) | 87.1 | 96.9 | 1.82 | 14.1 | 15.8 | 71.5 | 95.5 | < 0 | < 0 | < 0 | < 0 | -23.2
6 | CC(C)Oc1ccc(-c2nc(-c3cccc4c3CC[C@@H]4NCCO)no2)cc1C#N | 113 | 117 | -1.14 | 16.7 | 7.83 | 78.4 | 87.9 | 14.3 | 84.7 | < 0 | < 0 | 21.6
7 | O=C(NN1C(=O)[C@@H]2C3C=CC([C@H]4C[C@@H]34)[C@@H]2C1=O)c1ccc(C(F)(F)F)cc1 | 97.4 | 120 | -2.51 | < 0 | < 0 | 4.37 | 23 | 1.06 | < 0 | < 0 | 4.75 | 26.8
8 | O=C(Nc1ccc(-c2ccccc2)cc1)C1=C(O)C(Cc2ccccc2)OC1=O (stereo unspecified) | 93.6 | 90.4 | 13.1 | < 0 | 13.8 | 39.5 | 101 | < 0 | < 0 | < 0 | < 0 | 44.3
9 | O=C(O)c1ccccc1Sc1ncnc2sc3c(c12)CCC3 | 103 | 89.7 | 4.01 | 20 | 18.3 | -19.5 | -13.7 | 2.23 | < 0 | < 0 | < 0 | -30.6
10 | CN(C)CCCOc1ccc(-c2ccc3ncc4c(c3c2)n(C2CCOCC2)c(=O)n4C)cn1 | 99.8 | 75.9 | 4 | 61.8 | 91.9 | 68.1 | 57.1 | 18.7 | 33.7 | 78.1 | 92 | 64.6
11 | NC[C@H]1OB(O)c2c(OCCCO)cccc21 | 123 | 109 | -3.46 | 10.1 | < 0 | 6.89 | 18.5 | < 0 | < 0 | < 0 | 2.44 | -16.7
12 | CCN(CC)S(=O)(=O)c1ccc(Cl)c(C(=O)Nc2sc3c(c2C#N)CCCC3)c1 | 100 | 109 | 20.9 | < 0 | < 0 | 0.194 | 18.9 | < 0 | < 0 | < 0 | 9.16 | 69.2
13 | O=C(NCc1cccc2ccccc12)c1cccs1 | 101 | 134 | 7.63 | 13.5 | 24.3 | -14.2 | -4.95 | < 0 | < 0 | < 0 | < 0 | -19.8
